# In PubChem BioAssay AID720723 (Molecular Libraries Program, Specialized Chemistry Center, …, 2013):
# Unmarked numbers belong to inactive results. Calls of active or inactive are those of the source. Cut-off not given; nearly all actives show IC50 up to about 87 µM.
# Assay: rhodamine 123 fluorescence quenching, dose response, artefact control for mitochondrial permeability transition pore inhibitor project, biochemical, dry powder samples (AID 720723)
# Details: Rhodamine 123 fluorescence quenching counterscreen, cell-free
row,SMILES,IC50
1,COc1ccc(Cl)cc1C(=O)Nc1ccc(CN2CCCCC2)cc1,85.9 µM (active)
2,CCN(CC)c1ccc(NC(=O)c2cc(Cl)ccc2OC)cc1,41.2 µM (active)
3,CCOC(=O)N1CCN(S(=O)(=O)c2ccc(C(=O)N(CCCN(C)C)c3nc4c(C)c(C)ccc4s3)cc2)CC1,56.8 µM (active)
4,CC(C)(C)c1ccccc1OCCCCCNCCO,42.8 µM (active)
5,C=CCNCCCOc1ccc(C)cc1Br,69.6 µM (active)
6,C=CCNCCOCCOc1ccc(Cl)cc1C(C)(C)C,21.9 µM (active)
7,CCN(CC)CCCN=Cc1c(O)n(Cc2ccccc2)c(=O)c2ccccc12,> 100 µM
8,COC(=O)c1c(NC(=O)C2CCCCC2)sc2c1CC(C)(C)NC2(C)C,48.1 µM (active)
9,COc1cc(NC(=O)c2cc(-c3cccc(O)c3)on2)cc(OC)c1OC,> 100 µM
